About 83,000 compounds went through this panel and 20% of them were active in at least one assay; those are over-represented in the sample as a whole.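 Percent growth is the endpoint: 0 to 100 indicates growth inhibition (40 means 60% inhibition), 0 means no net growth, and negative values indicate cell death.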 A number with no mark means an inactive call. Activity calls are given as the source filed them. Rule for the calls: active = growth percent below 10; inactive = the rest.
How the values were obtained:
Test in all cases: NCI-60 one-dose screen, 48 h (100 = growth as untreated, 0 = no growth, -100 = all killed)
Conditions in all cases: 10 µM unless noted
NCI-H23 lung = tested on: NCI-H23 lung
NCI-H226 lung = tested on: NCI-H226 lung
NCI-H322M lung = tested on: NCI-H322M lung
NCI-H460 lung = tested on: NCI-H460 lung
HOP-92 NSCLC = tested on: HOP-92 NSCLC
NCI-H522 lung = tested on: NCI-H522 lung
786-0 renal = tested on: 786-0 renal
COLO 205 colon = tested on: COLO 205 colon
A549/ATCC NSCLC = tested on: A549/ATCC NSCLC

| Compound | growth (NCI-H23 lung) | growth (NCI-H226 lung) | growth (NCI-H322M lung) | growth (NCI-H460 lung) | growth (HOP-92 NSCLC) | growth (NCI-H522 lung) | growth (786-0 renal) | growth (COLO 205 colon) | growth (A549/ATCC NSCLC) |
| --- | --- | --- | --- | --- | --- | --- | --- | --- | --- |
| CCN(CC)c1ccc(/C=N/NC(=O)c2ccccc2Nc2ccnc(C(F)(F)F)c2)c(O)c1 | 40.4% | 8.93% (active) | 39.7% | 4.43% (active) | 19.9% | 42.9% | 16.6% | 25.7% | – |
| O=C(Nc1ccc2c(c1)-c1ccccc1C2)C1CC(=O)N(c2ccc3c(c2)OCO3)C1 (configuration not stated) | 51.6% [50 µM] | 30.2% [50 µM] | 55.9% [50 µM] | – | 65% [50 µM] | 77.5% [50 µM] | 30.9% [50 µM] | 86.2% [50 µM] | 66.7% [50 µM] |
| CCOC(=O)c1c(Nc2nc3ccccc3s2)sc2c1CCC(=O)C2 | 26.3% | 91.9% | 85% | 34% | 85.4% | 8.13% (active) | 66% | 65.9% | 68.8% |
| O=C1NCCS(=O)(=O)/C1=C\C=C\c1cccc(C(F)(F)F)c1 | 22.3% | 31.6% | 63.4% | 50.1% | 100% | 16.9% | 20.1% | 25.2% | 39.4% |
| CCN1CCN(c2cc(C(=O)Nc3cccc(Nc4ccc5c(OC)cccc5n4)c3)cc(C(F)(F)F)c2)CC1 | 44.5% | 45.1% | 26.2% | -48.7% (active) | -3.85% (active) | -45.2% (active) | -70.1% (active) | -77.1% (active) | 21.1% |
| O=C(Nc1ccc(Oc2cccc(F)c2)c(Cl)c1)c1cnccn1 | 44.9% | 61.8% | 46.3% | 22.1% | 51.5% | 22.3% | 46.5% | 15.5% | 39.1% |
| CCCCCN(CCCCC)CC(O)c1c(Cl)ccc2ccccc12 (configuration not stated) | 54.1% | 70.4% | 71.2% | 66.5% | 68.1% | 79% | 71.7% | 72.9% | 67.6% |
| Cc1cc2c(c(C)n1)CN(C(=O)Nc1nc(-c3cncs3)ccc1N)C2 | 104% | 107% | 97.8% | 106% | 90.1% | 87.5% | 102% | 110% | 111% |
| C#CC#CC#CC#CC#CC#CC#CC#CC[C@@H]1OC[C@H](COC(=O)O[C@@H](C(=O)O[C@H]2C[C@@]3(O)[C@@H](OC(=O)c4ccccc4)[C@@H]4[C@]5(OC(C)=O)CO[C@@H]5C[C@H](O)[C@@]4(C)C(=O)[C@H](OC(C)=O)C(=C2C)C3(C)C)[C@@H](NC(=O)c2ccccc2)c2ccccc2)O1 | 34.5% | 57.6% | 35.9% | 10.6% | 63.7% | 48.6% | 72.9% | 18.7% | 36.7% |
| c1ccc(-c2cn3nc(-c4c[nH]c5ccccc45)sc3n2)cc1 | 87.6% | 77.3% | 71.4% | 89.2% | 75.5% | 61.2% | 102% | 87.1% | 82.6% |
| COc1cc2c(cc1OC)CC[N+](CCC[N+](C)(C)C)=C2 | 106% | 104% | 88.6% | 109% | 96.1% | 80.3% | 96.2% | 108% | – |
| CCC(C)C(N)C(=O)NC(CC(C)C)C(=O)N1CCCC1C(=O)NC(Cc1c[nH]c2ccccc12)C(=O)NC(CCCCN)C(=O)NC(Cc1c[nH]c2ccccc12)C(=O)N1CCCC1C(=O)NC(Cc1c[nH]c2ccccc12)C(=O)NC(Cc1c[nH]c2ccccc12)C(=O)N1CCCC1C(=O)NC(Cc1c[nH]c2ccccc12)C(=O)NC(CCCNC(=N)N)C(=O)NC(CCCNC(=N)N)C(N)=O (configuration not stated) | 104% | 112% | 100% | 107% | 86.2% | 97.7% | 102% | 97.2% | 106% |
| NC(=N\N=C/c1ccc(Cl)cc1Cl)/C(N)=N\N=C/c1ccc(Cl)cc1Cl | 87.1% | 62.8% | 41% | 20.7% | – | 79.8% | 3.29% (active) | 71.6% | 62.5% |
| CCOC(=O)c1c(C)nc2c(c1N)C(=O)C(=O)N2CCc1ccc(OC)c(OC)c1 | 67% | 74% | 109% | 88.2% | 81.8% | 31.9% | 82.9% | 99.3% | – |
| Oc1ccc(C2OCCO2)c2cccnc12 | 33% | 23.4% | 92.5% | 68.1% | 68.8% | 92.9% | 97.9% | 63.7% | 56.3% |
| CCCCCCCCCCCCCC[n+]1ccc2c(C)c3c(c(C)c2c1)c1cc(O)ccc1n3CC | -64% (active) | -40.5% (active) | -62% (active) | -67.7% (active) | -84.4% (active) | -42.9% (active) | -73.4% (active) | -69.9% (active) | 7.99% (active) |
| Cc1ccc(Nc2nc(N)nc(N)c2N=O)cc1Cl | 71.9% | 94.1% | 104% | 102% | 63% | 75.4% | 79.4% | 111% | 98.3% |
| Nc1nc(N)c2c(n1)NC(c1ccc3c(c1)OCO3)CC(c1cccc(Nc3ccncc3)c1)=N2 (configuration not stated) | 90% | 84.6% | 96.9% | 96.5% | 70.7% | 77.3% | 96.9% | 86.3% | 79.6% |
| Cc1c(-c2cnc3ccc(Cl)cc3c2C(=O)O)nnn1-c1ccc(Cl)cc1 | 103% | 102% | 93.6% | 107% | – | 89.1% | 62.7% | 93.8% | 97.1% |
| COc1ccc(NC(=O)c2ccc(NC3=C(c4ccc(Cl)cc4)C(=O)NC3=O)cc2)cc1 | 85.3% | 84.4% | 85.2% | 90.6% | 102% | 45.2% | 89.1% | 86.3% | 71.2% |
| COc1cc2c(c(OC)c1OC)CCC(c1cccc(C(=O)Nc3ccccc3Br)c1)O2 (configuration not stated) | 97.2% | 92.3% | 94.9% | 104% | 66.3% | 80.1% | 76.2% | 90.5% | 81.2% |
| C#Cc1cccc(Nc2nc(Cl)nc3cc(NC(=O)CCl)ccc23)c1 | -73.9% (active) | -49.4% (active) | -73.1% (active) | -58.9% (active) | -82.7% (active) | -69.1% (active) | -83.6% (active) | -70.5% (active) | 13.1% |
| COc1cc(/C=C/c2cc(/C=C/c3ccc(O)c(OC)c3)n(C(=O)Nc3ccc(C)cc3C)n2)ccc1O | -26.1% (active) | -3.7% (active) | 8.13% (active) | 1.87% (active) | -27% (active) | 6.31% (active) | -59.1% (active) | -65.6% (active) | -3.98% (active) |
| Cc1cccc(CN(Nc2ccccc2)c2ccccc2)n1 | 104% | 103% | 96.7% | 101% | 65% | 103% | 107% | 111% | 93.1% |
| C=C(CNCCc1ccc(O)cc1)[C@@H]1CC[C@]2(CO)CC[C@]3(C)[C@H](CC[C@@H]4[C@@]5(C)CCC(N)C(C)(C)[C@@H]5CC[C@]43C)[C@@H]12 (some centres not stated) | -66.5% (active) | 87.6% | -53.7% (active) | – | -78.8% (active) | -64.8% (active) | -87.3% (active) | -72.2% (active) | -66.6% (active) |
| Cn1cc(-c2nc(-c3c[nH]c4ccncc34)cs2)c2cc(F)ccc21 | -55.9% (active) | 57.9% | -75% (active) | -70.5% (active) | -89.5% (active) | -66.1% (active) | -92.5% (active) | -74.1% (active) | -79.6% (active) |

— PubChem BioAssay (NCI)
